Data reported in PubChem BioAssay (NCATS).
Results filed as inconclusive are left out. Activity calls are given as the source filed them. The call rests on the fitted dose curve; in most records, active means well fitted cell-killing curve with a large enough effect; inconclusive means small, poorly fitted or top-dose-only effect, or effect the other way; inactive means no such curve, though single readings can be large or run the other way.

Test: Quantitative High-Throughput drug screen in 47 multiple myeloma cell lines against the NCATS MIPE library collection: KMS12PE_JCRB cell viability assay (AID 1918972); further: nearly all actives have a fitted effect of over 30% in size;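 on viability: 100% = DMSO only wells and 0% = wells with media alone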
Details: KMS12PE myeloma viability, CellTiter-Glo ATP, 48 h; series mostly up to 45.8 µM; viability: at the top concentration
Procedure, shortened: (§1)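 Steps: seed 500 cells per well; pin-transfer MIPE 4.0 library; incubate 48 h at 37C, 5% CO2, humidified; add CellTiter-Glo, 5 min room temperature; read luminescence.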
Potency means the concentration at half of the fitted maximal effect.

Row | SMILES | viability | Potency
1 | CC1=CC(=O)c2ccccc2C1=O | 96.8% (inactive) | 
2 | Nc1nc(N)nc(-c2cc(Cl)ccc2Cl)n1 | 107% (inactive) | 
3 | CC1=C(C(=O)O)N2C(=O)[C@@H](NC(=O)C(N)c3ccccc3)[C@H]2SC1 (stereo partly drawn) | 105% (inactive) | 
4 | N[C@@H](Cc1ccc(O)c(O)c1)C(=O)O | 139% (inactive) | 
5 | N[C@@H](C(=O)N[C@@H]1C(=O)N2C(C(=O)O)=C(Cl)CS[C@H]12)c1ccccc1 | 95.5% (inactive) | 
6 | CCOC(=O)c1ccc(C#Cc2ccc3c(c2)C(C)(C)CCS3)nc1 |  | 11.8 µM (active)
7 | COc1ncnc(NS(=O)(=O)c2ccc(N)cc2)c1OC | 93.8% (inactive) | 

Test: Quantitative High-Throughput drug screen in 47 multiple myeloma cell lines against the NCATS MIPE library collection: KMS20_JCRB cell viability assay (AID 1918973); further: nearly all actives have a fitted effect of over 45% in size;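 on viability (% of DMSO): 100% = DMSO only wells and 0% = media only wells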
Details: CellTiter-Glo ATP, 48 h; series mostly up to 45.8 µM; viability (% of DMSO): at the top concentration
Procedure, shortened: as §1

Row | SMILES | viability (% of DMSO) | Potency
8 | CCCN[C@H]1CCc2nc(N)sc2C1 | 98.4% (inactive) | 
9 | CNS(=O)(=O)Cc1ccc2[nH]cc(CCN(C)C)c2c1 | 111% (inactive) | 
10 | CCCOc1ccc(C(=O)OCCN(CC)CC)cc1N | 92.6% (inactive) | 
11 | CC(C)NCC(O)c1ccc(NS(C)(=O)=O)cc1 (stereo not drawn) | 113% (inactive) | 
12 | C[C@@H]1C[C@H]2[C@@H]3CCC4=CC(=O)C=C[C@]4(C)[C@@]3(Cl)[C@@H](O)C[C@]2(C)[C@@]1(OC(=O)c1ccco1)C(=O)CCl |  | 7.43 µM (active)
13 | CCCCCCNC(=O)n1cc(F)c(=O)[nH]c1=O | 129% (inactive) | 
14 | Nc1ccc(S(=O)(=O)Nc2ccccn2)cc1 | 107% (inactive) | 
15 | O=C(O)C1CCCN(CCC=C(c2ccccc2)c2ccccc2)C1 (stereo not drawn) | 145% (inactive) | 
16 | COC(=O)Nc1nc2ccc(C(=O)c3ccccc3)cc2[nH]1 |  | 1.32 µM (active)
17 | NC(=O)c1cccc(N)c1 | 85.4% (inactive) | 
18 | CC[C@H](NC(C)C)[C@H](O)c1ccc(O)c2[nH]c(=O)ccc12 | 141% (inactive) | 
19 | CC(C)C1CCC(C(=O)N[C@H](Cc2ccccc2)C(=O)O)CC1 (stereo partly drawn) | 113% (inactive) | 
20 | CC1=C(C(=O)O)N2C(=O)[C@@H](NC(=O)C(N)c3ccccc3)[C@H]2SC1 (stereo partly drawn) | 86.6% (inactive) | 
21 | N[C@@H](Cc1ccc(O)c(O)c1)C(=O)O | 124% (inactive) | 
22 | N[C@@H](C(=O)N[C@@H]1C(=O)N2C(C(=O)O)=C(Cl)CS[C@H]12)c1ccccc1 | 83% (inactive) | 
23 | CCOC(=O)c1ccc(C#Cc2ccc3c(c2)C(C)(C)CCS3)nc1 | 129% (inactive) | 

Test: Quantitative High-Throughput drug screen in 47 multiple myeloma cell lines against the NCATS MIPE library collection: KMS21BM_JCRB cell viability assay (AID 1918974)
Details: ATP luminescence, 48 h; viability: at 45.8 µM (top of the series)
Procedure, shortened: as §1

Row | SMILES | Potency | viability
24 | CCCCCCNC(=O)n1cc(F)c(=O)[nH]c1=O | 0.332 µM (active) | 
25 | Nc1ccc(S(=O)(=O)Nc2ccccn2)cc1 |  | 144% (inactive)
26 | CC(C(=O)O)c1ccc2c(c1)CC(=O)c1ccccc1S2 (stereo not drawn) | 0.264 µM (active) | 

Test: Quantitative High-Throughput drug screen in 47 multiple myeloma cell lines against the NCATS MIPE library collection: KMS26_JCRB cell viability assay (AID 1918975); further: nearly all actives have a fitted effect of over 45% in size;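 on viability (% of DMSO): 100% = DMSO-treated wells and 0% = wells with media only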
Details: KMS26 myeloma cells viability, CellTiter-Glo ATP, 48 h; series mostly up to 45.8 µM; viability (% of DMSO): at the top concentration
Procedure, shortened: as §1

Row | SMILES | viability (% of DMSO) | Potency
27 | CCN(CC)CCn1c(=O)c(Cc2ccc(OC)cc2)nc2ccccc21 | 128% (inactive) | 
28 | CNS(=O)(=O)Cc1ccc2[nH]cc(CCN(C)C)c2c1 | 157% (inactive) | 
29 | CCCOc1ccc(C(=O)OCCN(CC)CC)cc1N | 145% (inactive) | 
30 | C[C@@H]1C[C@H]2[C@@H]3CCC4=CC(=O)C=C[C@]4(C)[C@@]3(Cl)[C@@H](O)C[C@]2(C)[C@@]1(OC(=O)c1ccco1)C(=O)CCl |  | 14.8 µM (active)
31 | O=C(NCC1CN(c2ccc(N3CCOCC3=O)cc2)C(=O)O1)c1ccc(Cl)s1 (stereo not drawn) | 121% (inactive) | 
32 | Nc1ccc(S(=O)(=O)Nc2ccccn2)cc1 | 124% (inactive) | 
33 | O=C(O)C1CCCN(CCC=C(c2ccccc2)c2ccccc2)C1 (stereo not drawn) | 137% (inactive) | 
34 | OC(Cn1cncn1)(Cn1cncn1)c1ccc(F)cc1F | 127% (inactive) | 
35 | COC(=O)Nc1nc2ccc(C(=O)c3ccccc3)cc2[nH]1 |  | 8.33 µM (active)
36 | NC(=O)c1cccc(N)c1 | 156% (inactive) | 
37 | CN(C)CCc1c[nH]c2ccc(CS(=O)(=O)N3CCCC3)cc12 | 124% (inactive) | 
38 | CC[C@H](NC(C)C)[C@H](O)c1ccc(O)c2[nH]c(=O)ccc12 | 113% (inactive) | 
39 | CC(C)C1CCC(C(=O)N[C@H](Cc2ccccc2)C(=O)O)CC1 (stereo partly drawn) | 98% (inactive) | 
40 | CC1=NN(c2ccccc2)C(=O)C1 | 133% (inactive) | 
41 | O=NN(CCCl)C(=O)NC1CCCCC1 | 148% (inactive) | 
42 | CO[C@@H]1[C@@H](OC(N)=O)[C@@H](O)[C@H](Oc2ccc3c(O)c(NC(=O)c4ccc(O)c(CC=C(C)C)c4)c(=O)oc3c2C)OC1(C)C |  | 9.35 µM (active)
43 | O=P(O)(O)C(O)(Cc1cccnc1)P(=O)(O)O |  | 0.0017 µM (active)
44 | CC1=CC(=O)c2ccccc2C1=O |  | 10.5 µM (active)
45 | N[C@@H](C(=O)N[C@@H]1C(=O)N2C(C(=O)O)=C(Cl)CS[C@H]12)c1ccccc1 | 111% (inactive) | 
46 | CCOC(=O)c1ccc(C#Cc2ccc3c(c2)C(C)(C)CCS3)nc1 | 115% (inactive) | 
47 | CN1CCCC(n2nc(Cc3ccc(Cl)cc3)c3ccccc3c2=O)CC1 (stereo not drawn) |  | 3.72 µM (active)
48 | COc1ncnc(NS(=O)(=O)c2ccc(N)cc2)c1OC | 139% (inactive) | 

Test: Quantitative High-Throughput drug screen in 47 multiple myeloma cell lines against the NCATS MIPE library collection: MMM1_PLB cell viability assay (AID 1918976); further: nearly all actives have a fitted effect of over 35% in size
Details: MMM1 myeloma cells viability, CellTiter-Glo, 48 h; series mostly up to 45.8 µM; viability (% of control): at the top concentration
Procedure, shortened: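 Inhibition of viability over 48 h was scored by ATP content (CellTiter-Glo) in 500-cell wells. Zero and full viability were defined by media-only and DMSO-only wells.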

Row | SMILES | Potency | viability (% of control)
49 | CC(C)NCC(O)c1ccc(NS(C)(=O)=O)cc1 (stereo not drawn) | 2.09 µM (active) | 
50 | C[C@@H]1C[C@H]2[C@@H]3CCC4=CC(=O)C=C[C@]4(C)[C@@]3(Cl)[C@@H](O)C[C@]2(C)[C@@]1(OC(=O)c1ccco1)C(=O)CCl | 18.7 µM (active) | 
51 | O=C(O)C1CCCN(CCC=C(c2ccccc2)c2ccccc2)C1 (stereo not drawn) |  | 125% (inactive)
52 | OC(Cn1cncn1)(Cn1cncn1)c1ccc(F)cc1F | 10.5 µM (active) | 
53 | CN(Cc1cc(Br)cc(Br)c1N)C1CCCCC1 | 33.2 µM (active) | 
54 | CC1=CC(=O)c2ccccc2C1=O | 8.33 µM (active) | 
55 | Cc1nnc(C(=O)NC(C)(C)c2nc(C(=O)NCc3ccc(F)cc3)c(O)c(=O)n2C)o1 | 7.43 µM (active) | 
56 | Nc1nc(N)nc(-c2cc(Cl)ccc2Cl)n1 | 0.0526 µM (active) | 
57 | CN1CCCC(n2nc(Cc3ccc(Cl)cc3)c3ccccc3c2=O)CC1 (stereo not drawn) | 8.33 µM (active) | 
58 | CC(C)Cn1cnc2c(N)nc3ccccc3c21 | 16.6 µM (active) | 
